Measured values: PubChem BioAssay (Tox21)
Results filed as inconclusive are left out. Entries that show only a call come without a potency. The source made the active and inactive calls. The call rests on the fitted dose curve.

biological target: Vitamin D3 receptor (Homo sapiens) (UniProt P11473); test: qHTS assay to identify small molecule agonists of the vitamin D receptor (VDR) signaling pathway (AID 743222); conditions: HEK293T VDR-UAS-bla, beta-lactamase FRET ratio, 16 h; series mostly up to 63.5 µM
Sequence (P11473 whole entry, looked up): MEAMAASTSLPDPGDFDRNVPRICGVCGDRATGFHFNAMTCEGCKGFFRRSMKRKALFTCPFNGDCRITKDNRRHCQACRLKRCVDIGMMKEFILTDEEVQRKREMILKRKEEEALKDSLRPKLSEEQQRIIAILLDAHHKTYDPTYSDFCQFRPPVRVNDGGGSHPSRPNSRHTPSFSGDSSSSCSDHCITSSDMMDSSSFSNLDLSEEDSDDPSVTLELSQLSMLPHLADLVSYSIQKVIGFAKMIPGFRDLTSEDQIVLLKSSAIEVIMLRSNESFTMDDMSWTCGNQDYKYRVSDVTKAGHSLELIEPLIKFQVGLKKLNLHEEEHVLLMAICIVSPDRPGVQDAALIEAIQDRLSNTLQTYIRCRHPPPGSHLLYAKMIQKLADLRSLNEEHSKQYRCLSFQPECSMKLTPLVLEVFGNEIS
Description: National Center for Advancing Translational Sciences [NCATS]
NIH Chemical Genomics Center [NCGC]
U.S. Environmental Protection Agency [EPA]
National Institutes of Environmental Health Sciences [NIEHS]
National Toxicology Program [NTP]
U.S. Food and Drug Administration [FDA]
The vitamin D receptor (VDR), a member of nuclear hormone receptor superfamily, plays a critical role in calcium homeostasis and bone metabolism. It is also involved in cell differentiation and growth, and thrombogenicity.
Tox21 Assay Protocol Summary:
VDR-bla cells were dispensed at 2,000 cells/6 uL/well into black wall/clear-bottom 1536-well plates using a Multidrop Combi (Thermo Fisher Scientific, Waltham, MA) dispenser. After the assay plates were incubated at a 37C and 5% CO2 for 4 h, 23 nL of compounds dissolved in DMSO, positive controls or DMSO only was transferred to the assay plate by a Pintool station (Kalypsys, San Diego, CA). The plates were incubated at 37C and 5% CO2 for 16 h. After 1 uL of LiveBLAzerTM B/G FRET substrate was added using a Bioraptr Flying Reagent Dispenser (FRD) workstation (Beckman Coulter, Indianapolis, IN, USA), the plates were incubated at room temperature for 2 h, and fluorescence intensity was measured by an Envision plate reader (PerkinElmer, Shelton, CT).

Row | SMILES | Potency
1 | CC(Cc1ccc(OCC(=O)O)cc1)NCC(O)c1csc(C(F)(F)F)n1 (stereo not given) | inactive
2 | CO/N=C(\C(=O)OC)c1ccccc1CO/N=C(\C)c1cccc(C(F)(F)F)c1 | inactive
3 | O=C(N[C@@H]1N=C(c2ccccc2F)c2cccc3c2N(CC3)C1=O)c1cc2ccccc2[nH]1 | inactive
4 | CC1(C)C(C=C(Cl)Cl)C1C(=O)OC(C#N)c1ccc(F)c(Oc2ccccc2)c1 (stereo not given) | inactive
5 | CN | inactive
6 | CCOC(=O)Cc1ccccc1 | inactive
7 | C=C(C)C(=O)[O][Sn]([CH2]CCC)([CH2]CCC)[CH2]CCC | inactive
8 | Clc1ccc(C(Cl)(Cl)Cl)cc1Cl | inactive
9 | ClC1(Cl)C2(Cl)C3(Cl)C4(Cl)C(Cl)(Cl)C5(Cl)C3(Cl)C1(Cl)C5(Cl)C24Cl (stereo not given) | inactive
10 | C=CC(=O)[O][Sn]([CH2]CCC)([CH2]CCC)[CH2]CCC | inactive
11 | O=Cc1ccccc1 | inactive
12 | O=C(O)CCCCCCNC1c2ccccc2CCc2ccccc21 | inactive
13 | FC(F)C(F)(F)OCC(Cn1cncn1)c1ccc(Cl)cc1Cl (stereo not given) | inactive
14 | CCN(CC)C(=O)N[C@@H]1C=C2c3cccc4[nH]cc(c34)C[C@@H]2N(C)C1 | inactive
15 | Nc1ccccc1-c1ccccc1 | inactive
16 | CC(C)[C@@H](Nc1ccc(C(F)(F)F)cc1Cl)C(=O)OC(C#N)c1cccc(Oc2ccccc2)c1 (stereo not given in full) | inactive
17 | N#Cc1ccc(N(CC(N)=O)CC(F)(F)F)cc1C(F)(F)F | inactive
18 | O=c1c2ccccc2c(=O)c2c1cc(Cl)c1[nH]c3c([nH]c12)c(Cl)cc1c(=O)c2ccccc2c(=O)c13 | inactive
19 | Clc1ccc(C(c2ccc(Cl)cc2)C(Cl)Cl)cc1 | inactive
20 | O=C(Cl)c1ccccc1F | inactive

Row | SMILES | Potency
21 | Cc1cc(C2CC2)nc(Nc2ccccc2)n1 | inactive
22 | C1=CCC=C1 | inactive
23 | CCC1(CC)C(=O)N=C(O)NC1=O | inactive
24 | COC(=O)c1cc(Oc2ccc(Cl)cc2Cl)ccc1[N+](=O)[O-] | inactive
25 | CNC(=O)Oc1cc(C)cc(C(C)C)c1 | inactive
26 | CC[N+]1(CC)CCC(OC(=O)C(O)(c2ccccc2)c2ccccc2)C1 (stereo not given) | inactive
27 | CC(Cl)CCl (stereo not given) | inactive
28 | N#CCCl | inactive
29 | Cc1cc2c3c(c1)C(c1ccccc1)=N[C@@H](NC(=O)c1ccncc1)C(=O)N3CC2 | inactive
30 | COC(=O)C(C)N(C(=O)c1ccco1)c1c(C)cccc1C (stereo not given) | inactive
31 | C[C@]12Cc3cn[nH]c3C[C@@H]1CC[C@@H]1[C@@H]2CC[C@@]2(C)[C@H]1CC[C@]2(C)O | inactive
32 | CC(C)N(C(=O)CCl)c1ccccc1 | inactive
33 | CCC(C)c1cccc(C(C)CC)c1O (stereo not given) | inactive
34 | C#CCO | inactive
35 | Cc1ccc(C)c2ccccc12 | inactive
36 | Cc1nn(-c2cc(NS(C)(=O)=O)c(Cl)cc2Cl)c(=O)n1C(F)F | inactive
37 | COP(=O)(OC)Oc1ccc([N+](=O)[O-])cc1 | inactive
38 | N#Cc1c[nH]cc1-c1cccc2c1OC(F)(F)O2 | inactive
39 | CCC1COC(Cn2cncn2)(c2ccc(Cl)cc2Cl)O1 (stereo not given) | inactive
40 | ClC1=C(Cl)[C@]2(Cl)[C@H]3[C@H]([C@@H]4C=C[C@H]3C4)[C@@]1(Cl)C2(Cl)Cl | inactive
